# HEK293 tox – kills HEK 293 cells; HEK 293 viability, ATP luminescence (CellTiter-Glo), 48-72 h; Potency, µM (series often up to 115 µM), inactives show at the highest dose activity change, negative = cytotoxicity, hits mostly inhibitors; actives 6.6% (n = 94,000); AID 1345083; note: nearly all actives have a fitted effect of over 60% in size
#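 Cells seeded first (HEK 293, 250 cells/well), then compound added by pintool. Incubation ran 48 or 72 hr at 37 degree Celsius. CellTiter-Glo was added and luminescence imaged after 10 min at room temperature.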
# hNpr1 antagonist – human Npr1 receptor antagonism | P16066 | HEK293 hNpr1 GloSensor cGMP, ANP-stimulated luminescence | Potency, µM (series often up to 46.3 µM), without a hit: at the highest dose activity change, negative = inhibition, actives largely listed as inhibitors | actives 1.6% (n = 76,000) | AID 1347048; calls by dose curve; note: nearly all actives have a fitted effect of over 60% in size
#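 Compound pre-incubated 30 min at room temperature on GloSensor-loaded HEK293 cells stably carrying hNpr1 and the pGS-40F cGMP biosensor. Stimulation uses hNppA at 0.1 nM final; luminescence is taken at baseline and 20 min post-agonist.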
# NIH3T3 tox – cytotoxic compounds in NIH 3T3 cells. NIH 3T3 viability, CellTiter-Glo ATP luminescence, 48-72 h. Potency, µM (highest dose often 96.7 µM), for inactives: at the highest dose activity change, negative = cytotoxicity, usual class: inhibitors. actives 4.3% (n = 94,000); note: nearly all actives have a fitted effect of over 55% in size
#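 Luminescent ATP readout (CellTiter-Glo, 10 min RT) after 48 or 72 hr compound exposure of NIH 3T3 cells seeded at 400 cells/well in 1536-well format; quantitative HTS.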
# FLuc inh – inhibitors of firefly (Photinus pyralis) luciferase. Potency, µM (doses to about 115 µM), actives largely listed as inhibitors. purified P. pyralis luciferase, luminescence, biochemical. AID 1347043. actives 2.5% (n = 76,000); note: nearly all actives have a fitted effect of over 65% in size
# Target sequence (P08659 whole entry, looked up): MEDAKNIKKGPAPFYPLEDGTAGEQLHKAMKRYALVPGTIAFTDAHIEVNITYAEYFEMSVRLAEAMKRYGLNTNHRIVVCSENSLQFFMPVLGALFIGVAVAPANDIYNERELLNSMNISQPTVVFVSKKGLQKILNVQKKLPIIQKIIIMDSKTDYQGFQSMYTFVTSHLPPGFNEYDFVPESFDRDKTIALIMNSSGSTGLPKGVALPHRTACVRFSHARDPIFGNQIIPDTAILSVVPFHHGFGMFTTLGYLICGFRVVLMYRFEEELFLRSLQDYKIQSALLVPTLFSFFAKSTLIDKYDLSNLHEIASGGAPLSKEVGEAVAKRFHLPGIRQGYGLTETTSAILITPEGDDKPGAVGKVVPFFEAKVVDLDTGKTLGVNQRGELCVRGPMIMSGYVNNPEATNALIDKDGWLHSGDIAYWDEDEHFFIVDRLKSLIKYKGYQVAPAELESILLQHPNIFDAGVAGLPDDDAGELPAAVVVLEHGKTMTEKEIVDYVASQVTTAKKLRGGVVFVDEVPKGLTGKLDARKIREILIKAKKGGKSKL
#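 Luminescence read by CCD imaging after purified firefly luciferase (10nM final) was added to substrate buffer holding 10uM D-luciferin and 10uM ATP, pH 7.5, pre-dosed with compound.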
# * = called active by the depositor; i = inactive; ? = inconclusive; . = no result given; ! = a repeat was not active; [ ] = remark or other dose. Rows were chosen to be rich in hits. Some 11% of all compounds tested hit in one or more screens of this group. Unless noted, calls come from the whole dose curve; as a rule, active = well fitted curve in the direction sought with a large enough effect; inconclusive = small, poorly fitted or top-dose-only effect, or another doubt; inactive = no such curve, though single readings can be large; an effect the other way counts as inactive or inconclusive. % is set by controls: 0 for no effect and ±100 for the full control effect; potency is the fitted concentration of half-maximal effect.
SMILES,HEK293 tox,hNpr1 antagonist,NIH3T3 tox,FLuc inh
O=C(O)CCn1ncc2cc(OCC3CCN(C(=O)OC4CCCC4)CC3)ccc21,?,1%[70.6 µM],25µM*,?
CC(C)N1CCC(N2CCCC(N3CCN(c4cccc(C(F)(F)F)c4)CC3)C2)CC1 (centres undefined),20µM*,6%,?,i
Cc1nc(N2CCC(NC(=O)c3cc4ccccc4[nH]3)CC2)cc(C(F)(F)F)n1,?,7.9µM*,?,?
CC1=NS(=O)(=O)N(Cc2ccccc2)C=C1C(=O)OCc1nc(-c2ccc(F)cc2)no1,?,-30%,?,i
O=C(Cc1cccc(Cl)c1)N1CCC2(C1)C(=O)N(CCc1ccccc1)c1ccccc12 (centres undefined),32µM*,0%,45µM*!,i
O=C(Nc1ccc2c(c1)OCCO2)N1CCCC1c1nncn1C1CCCC1 (centres undefined),1%,.,-9%,.
C[S+](=O)([O-])c1cccc(-c2nnc3ccc(C(=O)NCC(F)F)cn23)c1,1%,.,-14%,.
CC(C)N1C[C@@H]2C[C@H]1C(=O)N(Cc1ccc(OC(F)(F)F)cc1)c1ccccc1O2,71µM*,-25%[70.6 µM],?,i
CNC(=O)CCn1ncc2cc(OCc3ccccc3-c3ccc(F)cc3F)ccc21,79µM*,-2%[70.6 µM],?,?
COCC(=O)N[C@H]1C[C@@H](Cc2cc(-c3ccc(OC)cc3)on2)C1(C)C,35µM*,-14%[70.6 µM],56µM*,?
O=C(NC[C@H]1OC[C@@H](NCc2ccccc2F)[C@@H]1O)Nc1ccccc1,2%[172 µM],12%[70.6 µM],i,i
Cc1nc2cnccn2c1C(=O)NCc1cccs1,2%[172 µM],.,-22%[138 µM],.
Cc1c(F)cccc1NC(=O)Nc1cccc(-c2nnc3n2CCCC3)c1,11%,3%,i,?
Cn1ncc2c(C(=O)NCc3ccc(F)c(F)c3)cc(-c3cccc(F)c3)nc21,40µM*,.,?,.
Cc1cccc(NC(=O)Cn2c(-c3cccc(Cl)c3)nc(C)c(CCO)c2=O)c1,40µM*,-14%,?,i
Cc1ccc(-c2nc(CC(=O)Nc3ccc4c(c3)C(=O)N3CCC[C@H]3C(=O)N4)cs2)cc1,?,1%,?,?
Cc1noc2c(NCCCn3ccnc3)cc(-c3ccccn3)nc12,-23%[172 µM],1%[70.6 µM],25µM*,i
COc1ccc(OCC2CCCN(C(=O)c3cn(C4CCCCC4)nn3)C2)cc1 (centres undefined),?,-3%,?,32µM*
O=C(NCc1ccccc1)c1ccc2oc(-c3ccnc(Cl)c3)nc2c1,-9%,.,-23%,.
COCCNC(=O)c1cc(-c2cccnc2)nc2c1cnn2C,-33%[172 µM],.,?,.
COc1ccc(-c2nccn3cc(C(=O)O)nc23)cc1,-5%,-1%,-36%,i
O=C(CCCc1ccccc1)Nc1cccc(-c2nnc3n2CCCC3)c1,?,-4%,?,i
COCc1ccc2c(c1)c(OC(C)(C)C(=O)NCC1CCOCC1)nn2CCC(C)C,?,6%[70.6 µM],?,i
O=C1NC(=NC2CCCCC2)C2(CCN(Cc3ccc(F)cc3)C2)N1c1cccnc1 (centres undefined),i,.,40µM*,.
O=C1CO[C@H]2CCN(Cc3cccc(OC(F)(F)F)c3)CC[C@@H]2N1Cc1c[nH]c2ccccc12,?,-10%,?,i
SMILES,HEK293 tox,hNpr1 antagonist,NIH3T3 tox,FLuc inh
COc1ccc(NC(=O)c2ccc3c(c2)OCCN(c2ccccc2)C3)cn1,?,?,?,i
CCCC(C)NC(=O)c1cc(-c2ccc(C(F)(F)F)cc2)nc2c1cnn2C (centres undefined),-15%,.,?,.
COc1ccc(-c2cc(N3CCCC(NC(=O)c4ccc(C)cc4C)C3)n[nH]2)cc1 (centres undefined),?,-16%,-18%,16µM*
COc1ccccc1C(=O)N1CCCN(c2cc(-c3ccc(Br)cc3)[nH]n2)CC1,40µM*,?,?,i
CN(C)c1ccc(CN2CC[C@H](c3nc4cc(Cl)ccc4o3)C2)cc1,?,?,112µM*,?
COc1ccc(-c2cn3cc(C(=O)NC4CCCCCC4)nc3s2)cc1,-26%,.,-26%,.
O=C(Nc1nccs1)[C@@H]1O[C@H](CCN2CCCCC2)CC[C@@H]1O,-1%[172 µM],1%[70.6 µM],-3%[174 µM],i
CCCN1CCCCC12Cc1ccccc1CN(C(=O)c1c(C)noc1C)C2 (centres undefined),?,.,32µM*,.
CC1=C[C@@H](CC#N)[C@H](C(C)C)C[C@H]1CC(=O)N1CCN(CCO)CC1,-10%[172 µM],-1%[70.6 µM],-18%[174 µM],i
CCn1cc(-c2ccc(C)cc2)cc1C(=O)N1CCC(C)CC1,?,-10%,?,i
CCCN(C)c1nccnc1OC1CCN(C(=O)c2ccc(F)cc2)C1 (centres undefined),?,-11%,-13%,35µM*
CCN1CCN(C(=O)c2cc3n(n2)CC(c2ccc(Br)cc2)OC3)CC1 (centres undefined),?,-25%,?,i
COc1cccc(N2C(=O)NC(=NC3CCCCC3)C23CCCN(CC2CCCCC2)C3)c1 (centres undefined),32µM*,.,28µM*,.
CO[C@H]1C(=O)N(C(C)C)[C@H]1C1CCN(C(=O)Cn2nc(C(F)(F)F)cc2C)CC1,i,6%,i,35µM*
O=C(Cc1ccc(F)cc1)Nc1cc(-c2ccccn2)nn1-c1ccccc1,?,.,-23%,.
COc1ccc(NC(=O)c2ccc(Cn3ccn4nc5c(c4c3=O)CCCC5)cc2)cc1OC,?,-4%,?,i
COc1ccc(CN2CCCCCNC(=O)CC2c2ccccc2)cc1Cn1ccnc1 (centres undefined),35µM*,-30%,40µM*,i
COc1ccc(CN2CC(Oc3ccc(F)cc3C)C2)cc1,71µM*,-13%[70.6 µM],40µM*,i
CC(C)c1ccc(CC(=O)N2CCCc3ncc(C(=O)Nc4cccc(C(F)(F)F)c4)cc32)cc1,32µM*,-27%,?,i
CCOCC1(C)COc2ccc(C(=O)Nc3ccc(F)c(Cl)c3)cc2N1 (centres undefined),40µM*,?,32µM*,?
O=C1CCN(Cc2ccccn2)CCCC(c2nc(-c3cnccn3)no2)CCN1 (centres undefined),-21%,0%,-18%,i
CN(c1ccccc1)c1ccc2nnc(-c3cc(C(=O)NCc4ccncc4)ccn3)n2n1,71µM*,-6%[70.6 µM],?,i
